DRD3 antagonist – blocks the human D3 dopamine receptor. P35462. D3R cells, DiscoveRx beta-arrestin luminescence, antagonist mode; active compounds read low. max response, negative = inhibition, %. 2.5% of 360,000 active. AID 652054; in the data active = max response below about -50%; inconclusive = no clear call, values can overlap the other calls; note: % is set by controls: 0 for no effect and ±100 for the full control effect
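Cells plated overnight at 1500 cells/well, then exposed to library compounds with dopamine controls for 90 minutes at 37 degrees C. DiscoveRx reagent added for 30–60 minutes at room temperature; luminescence read, quantitative HTS format.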
TSHR antag – antagonists of human thyroid stimulating hormone receptor; AID 504810; TSHR-expressing cells, TSH-stimulated cAMP HTRF, 2 h; active compounds read low; P16473; 0.2% of 330,000 active; activity change, negative = inhibition, % at 11.5 µM;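 active = activity change below a set negative limit, meaning inhibition stronger than a set level, cut at about -70% in these data; inconclusive = activity change between two set negative limits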; note: % is set by controls: 0 for no effect and ±100 for the full control effect
Target sequence (P16473 whole entry, looked up): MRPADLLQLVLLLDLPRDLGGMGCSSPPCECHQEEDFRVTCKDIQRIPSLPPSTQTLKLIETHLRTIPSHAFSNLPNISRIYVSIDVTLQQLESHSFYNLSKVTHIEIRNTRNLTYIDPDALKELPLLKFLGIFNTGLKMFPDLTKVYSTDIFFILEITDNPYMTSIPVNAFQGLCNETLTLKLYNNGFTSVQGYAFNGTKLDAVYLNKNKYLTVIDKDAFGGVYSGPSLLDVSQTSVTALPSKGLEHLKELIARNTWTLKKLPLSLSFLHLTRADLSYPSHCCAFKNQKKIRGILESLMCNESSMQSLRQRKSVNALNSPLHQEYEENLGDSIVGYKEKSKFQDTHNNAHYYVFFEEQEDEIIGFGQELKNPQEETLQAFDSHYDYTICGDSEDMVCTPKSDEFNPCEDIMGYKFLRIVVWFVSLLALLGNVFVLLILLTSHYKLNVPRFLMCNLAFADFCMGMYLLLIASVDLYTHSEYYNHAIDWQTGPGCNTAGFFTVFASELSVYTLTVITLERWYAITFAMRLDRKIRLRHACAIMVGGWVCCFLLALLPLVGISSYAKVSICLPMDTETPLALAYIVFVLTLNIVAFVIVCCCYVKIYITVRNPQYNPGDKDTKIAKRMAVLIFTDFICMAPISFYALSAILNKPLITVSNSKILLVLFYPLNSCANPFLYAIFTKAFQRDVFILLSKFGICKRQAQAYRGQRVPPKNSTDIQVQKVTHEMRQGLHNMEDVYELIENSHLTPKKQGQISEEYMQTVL
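Cell-based HTRF cAMP assay; TSHR cells + compound, TSH EC80 (4nM final), 2 h, 37 deg C. Lysis with anti-cAMP cryptate and cAMP-d2, 30 min RT, read 665/620 nm.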
B2AR arrestin – beta2AR (human) beta-arrestin recruitment activity. P07550. beta-arrestin recruitment to beta2AR, cell-based reporter. Potency, µM (top dose mostly 46.1 µM), for inactives: top-dose activation, most hits filed as activators. 0.02% of 330,000 active. AID 492947; active = well fitted activation curve with a large enough effect; inconclusive = small, poorly fitted or top-dose-only effect;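 note: potency is the fitted concentration of half-maximal effect; 0% = DMSO controls and full agonism = EC100 isoproterenol or metaproterenol; nearly all actives have a fitted effect of over 65% in size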
D3 ag – activates the human D3 dopamine receptor; 0.58% of 410,000 active; D3R DiscoveRx beta-arrestin cells, luminescence, 90 min; P35462; AID 652048; max activation, %; in the data active = max activation above about 30%; note: 0% is about no effect
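Agonist mode: compounds and dopamine controls were applied to plated cells for 90 min at 37 degrees C after an overnight attachment at 1500 cells/well. Luminescent read-out followed 30 - 60 minutes at room temperature with DiscoveRx detection reagent.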
* marks the source's active call; other numbers are inactive results; ? = inconclusive; . = not tested or not shown; ! = not confirmed by another sample. Hits are enriched below; roughly 2.9% of the tested compounds scored in any of these assays.

SMILES	DRD3 antagonist	TSHR antag	B2AR arrestin	D3 ag
COc1cc(C=C2CCC/C(=C\c3ccc(O)c(OC)c3)C2=O)ccc1O	.	.	.	5
O=C1CCCc2c1[nH]c1ccc(CN3CCCCC3)cc21	-54*	6	0%	-78
N#CC(C#N)=NNc1ccc([N+](=O)[O-])cc1	?	-76*	0%	-10
O=C(N/N=C/c1ccccc1)c1[nH]c2ccc(Br)cc2c1-c1ccccc1	-89*	-1	0%	-19
COc1ccc2c(c1)CC(C(=O)NCCN1CCN(c3ccccc3F)CC1)CO2 (stereo not given)	.	.	.	2
O=C1CC(c2ccccc2)CC(O)=C1C=NCc1ccccc1 (stereo not given)	-14	-10	-1%	-11
CCc1cc2c(NCCN3CCCCC3)ncnc2s1	-86*	-2	1%	-11
CC(C)CC(=O)Nc1ccc(C(=O)OCc2cc(=O)n3nc(C(C)C)sc3n2)cc1	.	.	.	12
COc1ccc(CN2C3CCC2CC(NC(=O)c2cccc(F)c2)C3)cc1 (stereo not given)	-86*	1	1%	-15
CCOC(=O)C1(Cc2ccccc2)CCN(Cc2cnn(CC)c2)CC1	-16	6	-1%	-15
CN(CC(=O)Nc1ccc(C#N)cc1)Cc1ccc(Cl)c(Cl)c1	79	-9	0%	3
COc1ccc(CNC(=O)c2ccc(NC(=O)N3CCCCc4ccccc43)cc2)c(OC)c1	.	.	.	2
CN(C)CCC(Oc1ccccc1OCc1ccccc1)c1ccccc1 (stereo not given)	?	.	.	-16
Cc1ccc(CN2CCC(c3cc(-c4ccc(Cl)cc4)n[nH]3)CC2)cc1	-91*	9	-1%	-8
O=C(CCn1cnc2onc(-c3ccc(F)cc3)c2c1=O)N1CCN(c2ccccc2F)CC1	.	.	.	-2
CN(C)CCOC(c1ccccc1)c1ccccc1	-52*!	-9	-1%	-71
NC1=C(c2ccc([N+](=O)[O-])cc2)C(=O)CO1	3	7	0%	4
Oc1ccc2ccccc2c1CN1CCN(C/C=C/c2ccccc2)CC1	-56*	-13	0%	-26
Cn1c(COc2ccc(Br)cc2)nnc1SC1CCc2ccccc2C1=O (stereo not given)	-57*	16	-1%	-3
CCNC(=O)C1CCCN(Cc2cc(C(F)(F)F)ccc2Cl)CC1 (stereo not given)	-76*	.	.	-20
COc1ccc(C(NC(=O)C2CCN(CCOc3ccc(Cl)cc3)CC2)c2cccs2)cc1 (stereo not given)	-81*	.	.	-18
Cc1nc(-c2ccccc2)c(-c2ccccc2)[nH]1	-51*	-6	-1%	-13
CCCNC(=O)NC(=O)CN1C(=O)NC(C)(c2ccc3ccccc3c2)C1=O (stereo not given)	3	3	0%	35*
CCN1CCCC1CN(Cc1cc2ccc(C)cc2[nH]c1=O)C(=S)Nc1ccc(OC)cc1 (stereo not given)	-64*	13	-1%	-8
Cc1ccc(NC(=O)Cn2nnc(-c3ccccc3)n2)c(C)c1	.	.	.	7
SMILES	DRD3 antagonist	TSHR antag	B2AR arrestin	D3 ag
O=c1[nH]c(CN2CCN(c3ccccc3)CC2)nc2scc(-c3ccccc3)c12	-5	-9	0%	108*
Cc1ccc(CN2CCN(/N=C/c3cc([N+](=O)[O-])ccc3Cl)CC2)cc1	-61*	-1	0%	-16
O=C(c1ccc(CNS(=O)(=O)c2ccccc2)cc1)N1CCN(c2ccccn2)CC1	33	-30	-1%	1
c1ccc(-n2ncc3c(N4CCN(CCOc5cccc6ccccc56)CC4)ncnc32)cc1	-10	-13	0%	40*
COc1ccc(-c2csc(NC(=O)c3c(OC)cccc3OC)n2)cc1	-5	-7	-1%	-1
CCCN(CCC)C(=O)C1CCN(c2cc(C)nc3c(-c4ccc(Cl)cc4)c(C)nn23)CC1	.	.	.	4
CN1CCC(=C2c3ccccc3C(O)c3ccccc32)CC1 (stereo not given)	-80*	5	0%	2
NC(=O)C1CCN(c2nc(-c3ccc(Cl)cc3)cs2)CC1	.	-4	.	.
Cc1ccc(CN2C(=O)C(=O)c3cc(Br)cc(C)c32)cc1	.	.	.	-19
CN(C)CCOC(c1ccccc1)c1ccccc1 (tested in a mixture with another compound)	-67*	8	-1%	-77
COc1ccc([N+](=O)[O-])cc1NC(=O)C(C)N1CCCC1 (stereo not given)	-62*	4	0%	-23
CC(C)(C)C1CCC(OCC(O)CN2CCN(c3ccccc3)CC2)CC1 (stereo not given)	-20	-5	0%	59*
O=C(CCC(=O)Nc1cccc(Cl)c1)N/N=C/c1cc([N+](=O)[O-])ccc1O	-62*	-11	0%	-16
CC(C)Cn1c(N)c(C(=O)CSc2nc3ccccc3n2C)c(=O)n(C)c1=O	-54*	42	0%	11
O=c1cc(CO)oc(C(Nc2ccccn2)c2cccc(F)c2)c1O (stereo not given)	?	-1	0%	1
CC(=O)c1c(C)[nH]c(C(=O)NCCC2=CCCCC2)c1C	-57*	-1	0%	2
COc1ccc(N2CCN(C(=O)c3cnn(-c4ccc(F)cc4)c3-n3cccc3)CC2)cc1	.	.	.	-2
CC(C)(C)NC(=O)c1ccc2nc(CCc3ccccc3)oc2c1	.	.	.	-6
COc1cc(/C=C/c2ccc3cccc(O)c3n2)cc(Cl)c1OC	-52*	0	0%	-17
COc1ccc2c(c1)c1c(c(=O)n(-c3ccc(OC)c(OC)c3)c(=O)n1CC(=O)N1CCCC1)n2C	.	.	.	-8
COc1ccc(C(OCC(O)CNC(C)c2ccccc2)c2ccc(OC)cc2)cc1 (stereo not given)	-21	-5	0%	-5
Cc1ccc(-c2nc(CCNC(=O)C(=O)Nc3ccc(C)c(Cl)c3)cs2)cc1	.	.	.	3
CCc1cccc(C)c1NC(=O)CSc1nc2c(c(=O)[nH]1)CCC2	.	.	.	1
CCCCCc1c(-c2ccc(OC)cc2)ncn1CCc1ccccc1OC	20	.	.	15
Cc1ccc(Cl)cc1N1CCN(C(=O)c2c(C)oc3ncnc(N4CCCCC4)c23)CC1	.	.	.	-10
O=C(CCN1CCc2ccccc2C1)Nc1ccc2c(c1)OCO2	-67*	4	0%	-10
COc1ccccc1CCNC(=O)c1cc2c(=O)n3cccc(C)c3nc2n1C	.	.	.	9
O=c1[nH]c(SCc2ccccc2Cl)nc2c1CCCC2	55	17	5%	31*
COc1ccc(-n2nnnc2C(c2cccc3ccccc23)N2CCN(C/C=C/c3ccccc3)CC2)cc1 (stereo not given)	-92*	.	.	-24

Compound activity (PubChem)
